{"source": "ChEMBL document CHEMBL3433997", "about": "“St. Jude Leishmania screening dataset” (2016)", "data": [{"target": "Solute carrier family 2, facilitated glucose transporter member 1 (Homo sapiens) (UniProt P11166)", "sequence (P11166 whole entry)": "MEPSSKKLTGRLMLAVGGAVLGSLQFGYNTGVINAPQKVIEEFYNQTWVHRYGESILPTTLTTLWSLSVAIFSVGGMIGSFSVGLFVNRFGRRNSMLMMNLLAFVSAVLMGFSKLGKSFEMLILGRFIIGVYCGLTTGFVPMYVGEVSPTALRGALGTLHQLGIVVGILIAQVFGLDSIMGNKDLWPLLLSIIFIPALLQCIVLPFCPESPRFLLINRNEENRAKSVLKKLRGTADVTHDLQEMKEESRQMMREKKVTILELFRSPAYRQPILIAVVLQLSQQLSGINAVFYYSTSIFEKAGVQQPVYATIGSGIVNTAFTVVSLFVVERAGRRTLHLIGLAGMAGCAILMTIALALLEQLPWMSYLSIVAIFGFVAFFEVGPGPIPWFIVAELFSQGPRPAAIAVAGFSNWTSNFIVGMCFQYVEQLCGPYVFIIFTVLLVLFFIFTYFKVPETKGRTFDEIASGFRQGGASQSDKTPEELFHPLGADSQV", "assay": "ST_JUDE_LEISH: Cytotoxicity at 2uM final concentration against transgenic Leishmania Mexicana promastigotes LmGLUT1 that are glucose transport deficient and complemented with the human glucose transporter GLUT1. Activity is measured by DNA content using SYBR green in vitro", "format": "functional", "units": {"inhibition": "%"}, "values": [{"smiles": "NC(=O)c1cccc(C(=O)Nc2cccc(-c3csc(-c4nc5ccccc5[nH]4)c3)c2)c1", "inhibition": 2.68}, {"smiles": "Cc1cccc2nc(-c3ccc(-c4ccc(CNCC5CCCO5)cc4)cc3)[nH]c12", "note": "(stereo not given)", "inhibition": 16.3}, {"smiles": "O=C(Nc1ccc(N2CCN(C(=O)/C=C/c3ccccc3)CC2)c(Cl)c1)c1ccc([N+](=O)[O-])o1", "inhibition": 58.5}, {"smiles": "Cc1ccc(Oc2ccccc2NC(=O)CCc2nc3ccccc3c(=O)[nH]2)cc1", "inhibition": 0.1}, {"smiles": "CCCOc1cc(O)c(-c2[nH]nc(C)c2Oc2ccccc2)cc1CC", "inhibition": 1.25}, {"smiles": "COc1ccc(-c2cccc(NC(=O)c3cccc(F)c3)c2)cc1CN1CCCN(C)CC1", "inhibition": 2.17}, {"smiles": "O=C(/C=C/c1ccc(C(F)(F)F)cc1)NCCCCCN1CCCN(C(=O)Nc2cccc(Cl)c2)CC1", "inhibition": -0.19}, {"smiles": "O=C(Nc1ccc(F)c(Cl)c1)NC1CCN(c2ccnc3cc(Cl)ccc23)C1", "note": "(stereo not given)", "inhibition": 6.4}, {"smiles": "c1cc(CN2CCCCC2)cc(-c2ccc(-c3nc4ccccc4[nH]3)s2)c1", "inhibition": 4.86}, {"smiles": "O=C(Nc1cc(Cl)cc(Cl)c1)N[C@H]1CCN(CCCCCNC(=O)C2CC2c2ccc(Cl)c(Cl)c2)C1", "note": "(stereo not given in full)", "inhibition": 0.25}, {"smiles": "Cc1cc2c(NC(=O)NC3CCN(CCc4cccc(Cl)c4)CC3)cccc2cn1", "inhibition": -1.26}, {"smiles": "O=C(NCc1ccccn1)C(c1cc2ccccc2o1)N1CCN(C(c2ccccc2)c2ccccc2)CC1", "note": "(stereo not given)", "inhibition": 0.6}, {"smiles": "O=C(Nc1ccc(-c2oc(C(=O)NCCc3cccc(Cl)c3)cc2-c2ccncc2)cc1)Nc1cccc(Cl)c1", "inhibition": 0.9}, {"smiles": "O=C(NC1CCC(N2CCN(c3cccc(C(F)(F)F)c3)CC2)CC1)c1cc2ccccc2[nH]1", "note": "(stereo not given)", "inhibition": 8.24}, {"smiles": "Cc1ccc(-n2c(=O)c3c(n4c(SC(C)C)nnc24)-c2ccccc2CC32CCCCC2)cc1", "inhibition": 7.08}, {"smiles": "COc1ccccc1NC(=O)OC(COc1ccc(N)cc1)CN1CC=C(c2ccccc2)CC1", "note": "(stereo not given)", "inhibition": 0.46}, {"smiles": "COc1ccc(-c2nc(NC(=O)CS(=O)(=O)c3ccc(F)cc3)sc2C)cc1", "inhibition": 8.03}, {"smiles": "O=C(NC1CCN(Cc2ccccc2)CC1)c1ccc(-c2nc3cc4ccccc4cc3[nH]2)s1", "inhibition": 3.9}, {"smiles": "COc1c(C2CCN(CCCCNC(=O)c3ccc(-c4ccc(C(F)(F)F)cc4)c(C(=O)OC(C)C)c3)CC2)ccc2c1CCCC2", "inhibition": 1.36}, {"smiles": "CCCCCCNC(=N)c1ccc2[nH]c(-c3ccc(O)cc3)nc2c1", "inhibition": 3.58}, {"smiles": "CC(C)CC1(C(=O)OC(C)(C)C)CC(C(=O)OC(C)(C)C)C(c2cccs2)N1C(=O)c1ccc(C(C)(C)C)cc1", "note": "(stereo not given)", "inhibition": 3.89}, {"smiles": "COC(=O)c1ccc(-c2ccc(-c3cccnc3)cc2C)cc1", "inhibition": 91.7}, {"smiles": "O=C(NCCCCNCC(Cc1cccc(O)c1)c1ccccc1)c1ccc(NC(=O)c2ccc(Cl)cc2)cc1", "note": "(stereo not given)", "inhibition": -0.19}, {"smiles": "O=C(Nc1ccc2c(c1)CCN2C1CCN(Cc2cccc(C(F)(F)F)c2)C1)c1ccco1", "note": "(stereo not given)", "inhibition": -2.78}, {"smiles": "CC(C)Cc1cnc2nc(N)nc(N)c2c1", "inhibition": 1.42}, {"smiles": "CCN(CC)Cc1cc(NC(=O)c2ccccc2O)ccc1Oc1ccc(Cl)cc1", "inhibition": 2.02}, {"smiles": "COc1cc(OC)nc(-c2cccc(NC(=O)c3ccc4c(=O)n(CCN5CCCCC5)cnc4c3)c2)n1", "inhibition": 11.9}, {"smiles": "CNC(=O)c1cc(S(=O)(=O)N2CCN(c3ccccn3)CC2)c(C)s1", "inhibition": -1.34}, {"smiles": "Fc1ccc2[nH]c(-c3ccccc3)nc2c1CN1CCC(N2CCCC2)CC1", "inhibition": -0.78}, {"smiles": "CCCCCCCCOc1ccc(N2C(N)=NC(N)=NC2(C)C)cc1", "inhibition": 2.56}, {"smiles": "CS(=O)(=O)c1ccc(CNCc2cccc(-c3cccc(-c4nc5cc(F)ccc5[nH]4)c3)c2)cc1", "inhibition": 2.4}, {"smiles": "Cc1[nH]c(C)c(-c2ccc(-c3cccc(Cl)c3)nc2)c(=O)c1Br", "inhibition": 0}, {"smiles": "Cc1cccc2nc(-c3cccc(-c4cccc(CNCCN5CCNCC5)c4)c3)[nH]c12", "inhibition": 0.34}, {"smiles": "Nc1nc(N)c2c(Oc3cccnc3)cccc2n1", "inhibition": 0.1}, {"smiles": "COc1ccc2nccc([C@@H](O)CN3CCC(NCCOc4cc(C(F)(F)F)ccc4F)CC3)c2c1", "inhibition": 21.5}, {"smiles": "CCN(CC)CCN(Cc1ccc(-c2ccc(C(F)(F)F)cc2)cc1)C(=O)Cn1c(CCc2ccc(F)c(F)c2F)nc(=O)c2ccc(F)cc21", "inhibition": 3.42}, {"smiles": "COc1ccc2nc3cc(Cl)ccc3c(N)c2c1", "inhibition": 15.8}, {"smiles": "CCCCCc1cnc2nc(N)nc(N)c2c1C", "inhibition": 13.6}, {"smiles": "CN(C)CCCn1cncc1-c1ccc2ncnc(Nc3ccc4c(cnn4Cc4ccccc4)c3)c2c1", "inhibition": 1.25}, {"smiles": "CCCCCCC(N)c1ccc(OCCCOc2ccc(C(N)CCCCCC)cc2)cc1", "note": "(stereo not given)", "inhibition": 107}]}, {"target": "Hexose transporter 1 (Plasmodium falciparum) (UniProt O97467)", "assay": "ST_JUDE_LEISH: Cytotoxicity at 2uM final concentration against transgenic Leishmania Mexicana promastigotes LmPfHT that are glucose transport deficient and complemented with the Plasmodium falciparum hexose transporter. Activity is measured by DNA content using SYBR green in vitro", "format": "functional", "units": {"inhibition": "%"}, "values": [{"smiles": "NC(=O)c1cccc(C(=O)Nc2cccc(-c3csc(-c4nc5ccccc5[nH]4)c3)c2)c1", "inhibition": 2.2}, {"smiles": "Cc1cccc2nc(-c3ccc(-c4ccc(CNCC5CCCO5)cc4)cc3)[nH]c12", "note": "(stereo not given)", "inhibition": 14.9}, {"smiles": "O=C(Nc1ccc(N2CCN(C(=O)/C=C/c3ccccc3)CC2)c(Cl)c1)c1ccc([N+](=O)[O-])o1", "inhibition": 68}, {"smiles": "Cc1ccc(Oc2ccccc2NC(=O)CCc2nc3ccccc3c(=O)[nH]2)cc1", "inhibition": 0.95}, {"smiles": "CCCOc1cc(O)c(-c2[nH]nc(C)c2Oc2ccccc2)cc1CC", "inhibition": -0.1}, {"smiles": "COc1ccc(-c2cccc(NC(=O)c3cccc(F)c3)c2)cc1CN1CCCN(C)CC1", "inhibition": 1.16}, {"smiles": "O=C(/C=C/c1ccc(C(F)(F)F)cc1)NCCCCCN1CCCN(C(=O)Nc2cccc(Cl)c2)CC1", "inhibition": -1.13}, {"smiles": "O=C(Nc1ccc(F)c(Cl)c1)NC1CCN(c2ccnc3cc(Cl)ccc23)C1", "note": "(stereo not given)", "inhibition": 6.38}, {"smiles": "c1cc(CN2CCCCC2)cc(-c2ccc(-c3nc4ccccc4[nH]3)s2)c1", "inhibition": 1.16}, {"smiles": "O=C(Nc1cc(Cl)cc(Cl)c1)N[C@H]1CCN(CCCCCNC(=O)C2CC2c2ccc(Cl)c(Cl)c2)C1", "note": "(stereo not given in full)", "inhibition": -1.16}, {"smiles": "Cc1cc2c(NC(=O)NC3CCN(CCc4cccc(Cl)c4)CC3)cccc2cn1", "inhibition": 1.1}, {"smiles": "O=C(NCc1ccccn1)C(c1cc2ccccc2o1)N1CCN(C(c2ccccc2)c2ccccc2)CC1", "note": "(stereo not given)", "inhibition": 2.14}, {"smiles": "O=C(Nc1ccc(-c2oc(C(=O)NCCc3cccc(Cl)c3)cc2-c2ccncc2)cc1)Nc1cccc(Cl)c1", "inhibition": 1.65}, {"smiles": "O=C(NC1CCC(N2CCN(c3cccc(C(F)(F)F)c3)CC2)CC1)c1cc2ccccc2[nH]1", "note": "(stereo not given)", "inhibition": 6.44}, {"smiles": "Cc1ccc(-n2c(=O)c3c(n4c(SC(C)C)nnc24)-c2ccccc2CC32CCCCC2)cc1", "inhibition": 6.98}, {"smiles": "COc1ccccc1NC(=O)OC(COc1ccc(N)cc1)CN1CC=C(c2ccccc2)CC1", "note": "(stereo not given)", "inhibition": 0.25}, {"smiles": "COc1ccc(-c2nc(NC(=O)CS(=O)(=O)c3ccc(F)cc3)sc2C)cc1", "inhibition": 4.52}, {"smiles": "O=C(NC1CCN(Cc2ccccc2)CC1)c1ccc(-c2nc3cc4ccccc4cc3[nH]2)s1", "inhibition": 2.65}, {"smiles": "COc1c(C2CCN(CCCCNC(=O)c3ccc(-c4ccc(C(F)(F)F)cc4)c(C(=O)OC(C)C)c3)CC2)ccc2c1CCCC2", "inhibition": 1.79}, {"smiles": "CCCCCCNC(=N)c1ccc2[nH]c(-c3ccc(O)cc3)nc2c1", "inhibition": 4.17}, {"smiles": "CC(C)CC1(C(=O)OC(C)(C)C)CC(C(=O)OC(C)(C)C)C(c2cccs2)N1C(=O)c1ccc(C(C)(C)C)cc1", "note": "(stereo not given)", "inhibition": 3.12}, {"smiles": "COC(=O)c1ccc(-c2ccc(-c3cccnc3)cc2C)cc1", "inhibition": 90.5}, {"smiles": "O=C(NCCCCNCC(Cc1cccc(O)c1)c1ccccc1)c1ccc(NC(=O)c2ccc(Cl)cc2)cc1", "note": "(stereo not given)", "inhibition": -3.38}, {"smiles": "O=C(Nc1ccc2c(c1)CCN2C1CCN(Cc2cccc(C(F)(F)F)c2)C1)c1ccco1", "note": "(stereo not given)", "inhibition": 0.28}, {"smiles": "CC(C)Cc1cnc2nc(N)nc(N)c2c1", "inhibition": 2.76}, {"smiles": "CCN(CC)Cc1cc(NC(=O)c2ccccc2O)ccc1Oc1ccc(Cl)cc1", "inhibition": 0.32}, {"smiles": "COc1cc(OC)nc(-c2cccc(NC(=O)c3ccc4c(=O)n(CCN5CCCCC5)cnc4c3)c2)n1", "inhibition": 9.45}, {"smiles": "CNC(=O)c1cc(S(=O)(=O)N2CCN(c3ccccn3)CC2)c(C)s1", "inhibition": -1.2}, {"smiles": "Fc1ccc2[nH]c(-c3ccccc3)nc2c1CN1CCC(N2CCCC2)CC1", "inhibition": 0.83}, {"smiles": "CCCCCCCCOc1ccc(N2C(N)=NC(N)=NC2(C)C)cc1", "inhibition": 3.69}, {"smiles": "CS(=O)(=O)c1ccc(CNCc2cccc(-c3cccc(-c4nc5cc(F)ccc5[nH]4)c3)c2)cc1", "inhibition": 0.6}, {"smiles": "Cc1[nH]c(C)c(-c2ccc(-c3cccc(Cl)c3)nc2)c(=O)c1Br", "inhibition": 1.07}, {"smiles": "Cc1cccc2nc(-c3cccc(-c4cccc(CNCCN5CCNCC5)c4)c3)[nH]c12", "inhibition": -3.8}, {"smiles": "Nc1nc(N)c2c(Oc3cccnc3)cccc2n1", "inhibition": -1.61}, {"smiles": "COc1ccc2nccc([C@@H](O)CN3CCC(NCCOc4cc(C(F)(F)F)ccc4F)CC3)c2c1", "inhibition": 33.3}, {"smiles": "CCN(CC)CCN(Cc1ccc(-c2ccc(C(F)(F)F)cc2)cc1)C(=O)Cn1c(CCc2ccc(F)c(F)c2F)nc(=O)c2ccc(F)cc21", "inhibition": 0.08}, {"smiles": "COc1ccc2nc3cc(Cl)ccc3c(N)c2c1", "inhibition": 10}, {"smiles": "CCCCCc1cnc2nc(N)nc(N)c2c1C", "inhibition": 13.5}, {"smiles": "CN(C)CCCn1cncc1-c1ccc2ncnc(Nc3ccc4c(cnn4Cc4ccccc4)c3)c2c1", "inhibition": 1.38}, {"smiles": "CCCCCCC(N)c1ccc(OCCCOc2ccc(C(N)CCCCCC)cc2)cc1", "note": "(stereo not given)", "inhibition": 106}]}]}
